For assay [1], the target named is Peroxisome proliferator-activated receptor delta (Homo sapiens) (UniProt Q03181). The assay is described as follows: qHTS assay to identify small molecule agonists of the peroxisome proliferator-activated receptor delta (PPARd) signaling pathway (AID 743212). Put shortly:
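GeneBLAzer PPARd UAS-bla HEK293H cells (beta-lactamase reporter under UAS control), plated and rested 5 h at 37 C, then exposed to compounds in DMSO at 37 C; LiveBLAzer B/G FRET substrate added, 2 h room temperature, fluorescence read.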
On the technique in general: In qHTS, concentration-response curves come from the screen itself.

Assay [2] is described as follows: qHTS assay to identify small molecule antagonists of the peroxisome proliferator-activated receptor delta (PPARd) signaling pathway - cell viability counter screen (AID 743213; active means well fitted curve in the direction sought with a large enough effect in the repeat runs; an effect the other way counts as inactive or inconclusive; further: nearly all actives have a fitted effect of over 50% in size; further: potency means the concentration at half of the fitted maximal effect). Put shortly: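 HEK293H PPARd UAS-bla cells, 5 h pre-incubation, compound + L165041 300 nM final, 17 h 37 C; B/G FRET substrate 2 h RT; then CellTiter-Glo 30 min RT, luminescence.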
The target in assay [3] is Peroxisome proliferator-activated receptor delta (Homo sapiens) (UniProt Q03181). The assay is described as follows: qHTS assay to identify small molecule antagonists of the peroxisome proliferator-activated receptor delta (PPARd) signaling pathway (AID 743215; active means well fitted inhibition curve with a large enough effect in the signal ratio in the repeat runs, not every such curve was filed as active; the % refers to the signal ratio;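 further: cells stimulated with agonist L165041 at 300 nM final during compound exposure; series mostly up to about 62 µM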). Put shortly: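 PPARd UAS-bla HEK293H cells were pre-incubated 5 h at 37 C, then given test compounds in DMSO plus agonist L165041 (300 nM final). After 17 h at 37 C, beta-lactamase FRET substrate was added; fluorescence read after 2 h at room temperature.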
Chain of Peroxisome proliferator-activated receptor delta (Homo sapiens) (Q03181 whole entry, looked up): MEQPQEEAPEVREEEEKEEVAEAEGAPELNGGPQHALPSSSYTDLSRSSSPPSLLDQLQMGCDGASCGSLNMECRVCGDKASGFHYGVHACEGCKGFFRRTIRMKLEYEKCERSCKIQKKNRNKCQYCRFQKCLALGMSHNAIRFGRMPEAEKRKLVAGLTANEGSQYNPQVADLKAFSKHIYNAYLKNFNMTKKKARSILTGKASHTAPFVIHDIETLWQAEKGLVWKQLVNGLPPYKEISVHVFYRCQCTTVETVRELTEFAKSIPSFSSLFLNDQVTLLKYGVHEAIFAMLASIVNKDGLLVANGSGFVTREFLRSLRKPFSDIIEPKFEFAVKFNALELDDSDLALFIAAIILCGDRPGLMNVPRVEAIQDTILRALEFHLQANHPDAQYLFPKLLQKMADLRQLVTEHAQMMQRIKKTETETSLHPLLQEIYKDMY

In assay [4] the target is Vitamin D3 receptor (Homo sapiens) (UniProt P11473). Kind of assay: qHTS assay to identify small molecule agonists of the vitamin D receptor (VDR) signaling pathway (AID 743222). In a few lines:
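VDR-bla cells were plated 4 h at 37C/5% CO2, then exposed to compounds in DMSO for 16 h. After LiveBLAzer B/G FRET substrate addition and 2 h at room temperature, beta-lactamase reporter fluorescence was read.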

Assay [5] has the same target. The assay is described as follows: qHTS assay to identify small molecule antagonists of the vitamin D receptor (VDR) signaling pathway (AID 743223; active means well fitted inhibition curve with a large enough effect in the signal ratio in the repeat runs, not every such curve was filed as active; the % refers to the signal ratio). Put shortly:
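After VDR-bla cells are plated and left 4 h at 37C, DMSO-dissolved compounds and 3 nM (final) calcitriol agonist are added. Incubation continues 16 h at 37C; FRET beta-lactamase substrate then develops 2 h at room temperature.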

A short description of assay [6]: qHTS assay to identify small molecule agonists of the vitamin D receptor (VDR) signaling pathway - cell viability counter screen (AID 743224; active means well fitted curve in the direction sought with a large enough effect in the repeat runs; an effect the other way counts as inactive or inconclusive; further: nearly all actives have a fitted effect of over 50% in size; further: potency means the concentration at half of the fitted maximal effect). Put shortly: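 VDR-bla cells were preincubated 4 h at 37C/5% CO2, then exposed to compounds for 16 h. After the 2 h room-temperature bla FRET read, CellTiter-Glo was added to the same wells and luminescence read after 30 min.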

Assay [7] is described as follows: qHTS assay to identify small molecule agonists of the NFkB signaling pathway - cell viability counter screen (AID 1159515). Further: series mostly up to about 61 µM; nearly all actives have a fitted effect of over 55% in size. In a few lines: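 NFkB-bla ME-180 cells, 2,000/well, were plated overnight at 37 C, 5% CO2, then exposed to compounds in DMSO for 5 hr. After the bla FRET read, CellTiter-Glo was added to the same wells; luminescence was read after 30 min at room temperature.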

A short description of assay [8]: qHTS assay to identify small molecule agonists of the endoplasmic reticulum stress response signaling pathway (AID 1159516; active means well fitted activation curve with a large enough effect in the signal ratio in the repeat runs, not every such curve was filed as active; the % refers to the signal ratio). Put shortly:
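CellSensor ESRE-bla HeLa cells, carrying a beta-lactamase reporter driven by the ER stress response element, were plated overnight and exposed to compounds for 5 hr at 37 C. Reporter activity was read as FRET substrate fluorescence after 2 hr at room temperature.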

The nature of assay [9]: qHTS assay to identify small molecule agonists of the endoplasmic reticulum stress response signaling pathway - cell viability counter screen (AID 1159517). Further: series mostly up to about 61 µM; nearly all actives have a fitted effect of over 50% in size. In a few lines: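 Luminescence readout: CellTiter-Glo, 30 min RT, same wells as the ESRE-bla reporter read. HeLa ESRE-bla, 1,500 cells/well, o/n 37 C; cpd 5 hr 37 C/5% CO2.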
The nature of assay [10]: qHTS assay to identify small molecule antagonists of the retinoid-related orphan receptor gamma (ROR-gamma) signaling pathway - cell viability counter screen (AID 1159520; active means well fitted curve in the direction sought with a large enough effect in the repeat runs; an effect the other way counts as inactive or inconclusive; further: nearly all actives have a fitted effect of over 50% in size). In a few lines:
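Tet-on ROR gamma CHO cells (1,000/well) were plated 4 hr, given compounds in DMSO for 2 hr at 37 C, then induced with 1 uM final doxycycline for 16 hr. Viability was read as ATP by CellTiter-Glo luminescence after 30 min.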

The nature of assay [11]: qHTS assay to identify small molecule agonists of the AP-1 signaling pathway (AID 1159526). Further: potency means the concentration at half of the fitted maximal effect.
The target of assay [12] is Retinoic acid receptor RXR-alpha (Homo sapiens) (UniProt P19793). The assay is described as follows: qHTS assay to identify small molecule agonists of the RXR signaling pathway (AID 1159527). Further: nearly all actives have a fitted effect of over 35% in size. Further: potency means the concentration at half of the fitted maximal effect. Put shortly: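 Reporter activation is measured as beta-lactamase activity via FRET substrate cleavage (emission 460/530 nm) in HEK 293T cells expressing an RXR-alpha-driven bla construct, following 16 hr compound exposure at 37 C.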
Chain of Retinoic acid receptor RXR-alpha (Homo sapiens) (P19793 whole entry, looked up): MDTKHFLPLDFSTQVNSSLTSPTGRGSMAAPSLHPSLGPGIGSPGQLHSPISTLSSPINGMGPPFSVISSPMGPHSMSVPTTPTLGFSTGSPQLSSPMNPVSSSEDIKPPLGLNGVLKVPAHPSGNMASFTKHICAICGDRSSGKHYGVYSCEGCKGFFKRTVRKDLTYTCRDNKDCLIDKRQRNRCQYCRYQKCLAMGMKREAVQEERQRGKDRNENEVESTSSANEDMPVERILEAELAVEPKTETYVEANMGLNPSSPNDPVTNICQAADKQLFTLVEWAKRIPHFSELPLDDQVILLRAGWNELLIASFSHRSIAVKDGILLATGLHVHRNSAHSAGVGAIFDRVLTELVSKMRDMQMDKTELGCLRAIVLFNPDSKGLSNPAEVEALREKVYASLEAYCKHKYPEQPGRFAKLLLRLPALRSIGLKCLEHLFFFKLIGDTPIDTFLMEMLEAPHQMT

Assay [13] in a line: qHTS assay to identify small molecule agonists of the peroxisome proliferator-activated receptor delta (PPARd) signaling pathway - cell viability counter screen (AID 743211; active means well fitted curve in the direction sought with a large enough effect in the repeat runs; an effect the other way counts as inactive or inconclusive; further: nearly all actives have a fitted effect of over 55% in size). In a few lines:
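Multiplexed format: after the 2 h room-temperature LiveBLAzer B/G FRET step, CellTiter-Glo was added to the same wells. Luminescence after 30 min gave cell viability; compound exposure was 17 h at 37C.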

Assay [14] addresses Bile acid receptor (Homo sapiens) (UniProt Q96RI1). Kind of assay: qHTS assay to identify small molecule antagonists of the farnesoid-X-receptor (FXR) signaling pathway (AID 743217; active means well fitted inhibition curve with a large enough effect in the signal ratio in the repeat runs, not every such curve was filed as active; the % refers to the signal ratio). In a few lines:
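FXR-UAS-bla HEK 293T cells pre-incubated 5 h at 37 °C, then exposed to compounds with chenodeoxycholic acid (50 uM final) for 16 h at 37 °C. Beta-lactamase reporter read by LiveBLAzer B/G FRET substrate fluorescence after 2 h at room temperature.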

Assay [15] in a line: qHTS assay to identify small molecule agonists of the farnesoid-X-receptor (FXR) signaling pathway - cell viability counter screen (AID 743218; active means well fitted curve in the direction sought with a large enough effect in the repeat runs; an effect the other way counts as inactive or inconclusive; further: nearly all actives have a fitted effect of over 45% in size). Put shortly:
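FXR-UAS-bla HEK 293T cells, plated 5 h at 37 C, were exposed to compounds for 16 h at 37 C. CellTiter-Glo was then added to the same wells as the bla readout; luminescence read after 30 min at room temperature.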

For assay [16], the target named is Bile acid receptor (Homo sapiens) (UniProt Q96RI1). The assay is described as follows: qHTS assay to identify small molecule agonists of the farnesoid-X-receptor (FXR) signaling pathway (AID 743220; active means well fitted activation curve with a large enough effect in the signal ratio in the repeat runs, not every such curve was filed as active; the % refers to the signal ratio). In a few lines: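 Beta-lactamase reporter under UAS control in GeneBLAzer FXR HEK 293T cells (5000/well) measured with LiveBLAzer FRET substrate after 2 h at room temperature. Compound exposure lasted 16 h at 37C.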
Chain of Bile acid receptor (Homo sapiens) (Q96RI1 whole entry, looked up): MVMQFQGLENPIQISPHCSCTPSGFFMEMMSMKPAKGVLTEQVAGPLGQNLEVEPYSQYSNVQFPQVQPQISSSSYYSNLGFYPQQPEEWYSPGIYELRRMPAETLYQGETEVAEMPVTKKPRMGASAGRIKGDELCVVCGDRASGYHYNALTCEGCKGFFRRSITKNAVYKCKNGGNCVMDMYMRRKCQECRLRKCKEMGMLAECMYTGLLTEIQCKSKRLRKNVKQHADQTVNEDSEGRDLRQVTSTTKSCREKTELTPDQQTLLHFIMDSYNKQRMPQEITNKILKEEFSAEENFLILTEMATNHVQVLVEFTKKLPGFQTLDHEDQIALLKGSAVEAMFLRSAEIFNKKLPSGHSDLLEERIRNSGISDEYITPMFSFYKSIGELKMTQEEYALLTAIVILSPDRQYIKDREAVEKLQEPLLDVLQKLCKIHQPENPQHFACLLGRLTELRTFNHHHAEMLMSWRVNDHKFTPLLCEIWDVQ

The nature of assay [17]: qHTS assay to identify small molecule antagonists of the farnesoid-X-receptor (FXR) signaling pathway - cell viability counter screen (AID 743221; active means well fitted cell-killing curve with a large enough effect in the repeat runs, not every such curve was filed as active; further: nearly all actives have a fitted effect of over 50% in size). In a few lines: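 CellTiter-Glo, 30 min RT, luminescence; same wells as the LiveBLAzer FRET read. Cells: FXR-UAS-bla HEK 293T. Treatment: compound with chenodeoxycholic acid 50 uM final, 16 h at 37 C.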
Assay [18] can be described thus: qHTS assay to identify small molecule antagonists of the vitamin D receptor (VDR) signaling pathway - cell viability counter screen (AID 743225; active means well fitted curve in the direction sought with a large enough effect in the repeat runs; an effect the other way counts as inactive or inconclusive; further: nearly all actives have a fitted effect of over 50% in size). In a few lines: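 Cytotoxicity toward the VDR-bla HEK 293T line was scored by ATP-based CellTiter-Glo luminescence, read in the wells already used for the beta-lactamase readout after 16 h compound treatment under 3 nM 1-alpha,25-dihydroxyvitamin D3 stimulation.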

Assay [19] addresses Nuclear receptor ROR-gamma (Homo sapiens) (UniProt P51449). The assay is described as follows: qHTS assay to identify small molecule antagonists of the retinoid-related orphan receptor gamma (ROR-gamma) signaling pathway (AID 1159521; active means well fitted curve in the direction sought with a large enough effect in the repeat runs; an effect the other way counts as inactive or inconclusive). In a few lines:
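Readout: ONE-Glo luciferase luminescence, 30 min at room temperature. System: Tet-on RORγ CHO, RORE-LUC. Sequence: compound 2 h, doxycycline 1 uM final, 16 h at 37 C.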

The nature of assay [20]: qHTS assay to identify small molecule agonists of the AP-1 signaling pathway - cell viability counter screen (AID 1159525). Further: nearly all actives have a fitted effect of over 55% in size. Put shortly: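 ME-180 AP-1-bla, 2500 cells/well, Opti-MEM + 0.5% dialyzed FBS; overnight 37 °C; cpd 15-pt titration, 5 h 37 °C; CellTiter-Glo 30 min RT; luminescence read; normalised to TOAB and DMSO controls.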

The structures appear in SMILES notation. Inconclusive results are not listed. Active and inactive are the calls of the source. Unless noted, the call rests on the fitted dose curve.

Chain of Vitamin D3 receptor (Homo sapiens) (P11473 whole entry, looked up): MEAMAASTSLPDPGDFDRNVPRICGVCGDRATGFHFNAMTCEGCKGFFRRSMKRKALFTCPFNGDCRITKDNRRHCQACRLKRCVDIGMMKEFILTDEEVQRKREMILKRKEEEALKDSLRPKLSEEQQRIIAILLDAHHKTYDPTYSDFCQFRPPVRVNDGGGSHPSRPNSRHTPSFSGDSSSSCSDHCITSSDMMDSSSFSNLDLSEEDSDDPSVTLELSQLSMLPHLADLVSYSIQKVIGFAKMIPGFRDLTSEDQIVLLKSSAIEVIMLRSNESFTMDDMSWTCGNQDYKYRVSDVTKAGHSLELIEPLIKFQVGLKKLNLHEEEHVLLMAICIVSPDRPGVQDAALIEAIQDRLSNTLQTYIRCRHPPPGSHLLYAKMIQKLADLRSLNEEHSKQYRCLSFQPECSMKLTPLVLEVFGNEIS

As for `CC(Cc1ccccc1)NCc1ccccc1Cl` (stereo unspecified), the compound was classed as inactive in assay [1] and in assay [4]. Further, the Potency result in assay [2], in [3], in [5], in assay [6], in assay [7] and in assay [8] was “inactive” throughout. For the same compound, the Potency result in assay [9], in [10] and in [12] was “inactive” each time. Besides, the Potency in assay [11] is 23.9 µM (active).

As for `O=C(O)COc1cc(Cl)c(Cl)cc1Cl`, the Potency result in [13], in [2], in assay [14], in assay [15], in assay [17] and in [5] was “inactive” in each case. The Potency entry in assay [6], in assay [18], in [7], in [8], in [10] and in assay [19] was “inactive” in each case. For the same compound, the Potency entry in assay [20] and in assay [11] was “inactive” throughout. Besides, the outcome in assay [16] and in assay [4] was inactive. Besides, the Potency in assay [12] is 24.6 µM (active).

As to `COc1ccccc1N1CCNCC1`, the result in assay [1], in assay [16] and in [4] was inactive. Besides, the Potency entry in assay [3], in assay [14], in assay [15], in [17], in assay [5] and in assay [18] was “inactive” throughout. Besides, the Potency entry in [7], in assay [8], in [9], in assay [10], in assay [20] and in assay [11] was “inactive” in each case. For the same compound, in assay [12], the Potency result was “inactive”.

Regarding `Cc1ncc(C[n+]2csc(CCO)c2C)c(N)n1`, the Potency result in assay [13], in assay [2], in assay [15], in assay [5], in assay [6] and in assay [18] was “inactive” in each case. The Potency result in assay [7], in assay [8], in [9], in [10], in assay [19] and in assay [11] was “inactive” each time. Moreover, the compound was classed as inactive in [4].

Take `C[Si](Cn1cncn1)(c1ccc(F)cc1)c1ccc(F)cc1`: the compound was called inactive in assay [1] and in assay [16]. Further, the values for the Potency in [2] and in assay [6] were 38.9 µM (active) and 12.7 µM (active), respectively. Also, the Potency result in assay [7], in assay [8], in assay [9], in assay [10], in assay [20] and in [11] was “inactive” throughout. Moreover, the Potency result in assay [12] is “inactive”.

As to `CC(C)(C#N)C(C)(C)C#N`, the Potency result in [13], in assay [3], in assay [14], in [15], in [6] and in assay [7] was “inactive” in each case. The Potency result in assay [8], in assay [9], in assay [10], in [20], in assay [11] and in [12] was “inactive” each time. In addition, the call in assay [1] and in assay [16] was inactive.

On to `C[N+](C)(C)CCOC(=O)C(O)(c1ccccc1)c1ccccc1`, for which the outcome in [1] and in assay [4] was inactive. For the same compound, the Potency result in [3], in assay [17], in assay [5], in [6], in assay [18] and in assay [7] was “inactive” throughout. Further, the Potency entry in [8], in assay [9], in assay [10], in [11] and in [12] was “inactive” throughout.

As for `CCCSP(=S)(OCC)Oc1ccc(SC)cc1` (stereo unspecified), the Potency result in [13], in [2], in assay [14], in assay [15], in [5] and in [18] was “inactive” each time. Besides, the Potency result in assay [7], in [8], in assay [9], in [10], in assay [20] and in [11] was “inactive” each time. The compound was called inactive in assay [1], in assay [16] and in assay [4].

These data come from PubChem BioAssay (Tox21).
